PrP 5UTR inh – inhibition of PrP 5' UTR reporter expression; cell-based PrP 5' UTR mRNA reporter, plate reader; 340,000 compounds, 0.35% hits; inhibition, % (concentration not given with the values); in the data active = inhibition above about 52%
BJeLR lethal – BJeLR cell viability loss. BJeLR (HRASV12) viability, CellTiter-Glo ATP luminescence, 48 h. inhibition, % (test concentration not listed). 300,000 compounds, 0.17% hits. AID 1554; in the data active = inhibition above about 50%
MazEF act – increases E. coli MazEF RNase cleavage of RNA; activation, % at 20 µM; 350,000 compounds, 0.32% hits; P0AE70; FAM/BHQ RNA-DNA oligo cleavage fluorescence, 5 h; in the data active = activation above about 50%
Target sequence (P0AE70 whole entry, looked up): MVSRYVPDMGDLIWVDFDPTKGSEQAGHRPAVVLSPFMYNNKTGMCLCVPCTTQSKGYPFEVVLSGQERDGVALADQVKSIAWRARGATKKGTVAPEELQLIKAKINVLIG
PrPC surface inh – cell surface PrPC inhibition, primary TR-FRET screen | AID 720596 | 370,000 compounds, 0.43% hits | inhibition, % at 13.8 µM | TR-FRET read-out; in the data active = inhibition above about 24%
A number is an active result; – = inactive; · = not tested or not shown; + = active, no number. In the library only some 1.1% were active in any assay of this set; here they are far more common.

SMILES	PrP 5UTR inh	BJeLR lethal	MazEF act	PrPC surface inh
CCC(=O)N1CCN(c2ccc(NC(=O)c3cc4ccccc4o3)cc2Cl)CC1	–	–	–	31.9
CCc1ccc[n+](-c2nc3ccccc3nc2C(=C=[N-])C#N)c1	–	–	578	–
CN(Cc1cccc2cnccc12)C(=O)CCc1nnc(CCc2ccccc2)o1	–	–	–	–
CCCNC(=O)c1ccc2c(=O)c(O)c(-c3ccc(F)cc3)[nH]c2c1	–	–	–	·
CCOC(=O)C1CCN(S(=O)(=O)c2c(Cl)ccc3nonc23)CC1	–	60	·	–
COc1ccc(C2NN=C(c3c[nH]c4ccccc34)C2O)cc1 (stereo not drawn)	–	–	–	–
Cc1ccccc1OCCCN1CCC(C(O)(c2ccccc2)c2ccccc2)CC1	·	·	·	–
CC[C@H](NC(=O)[C@H]1O[C@@H](n2cnc3c(=O)[nH]c(N)nc32)[C@H](O)[C@@H]1O)c1ccccc1	·	·	·	–
CCOCCCNc1nc2c(C)cccn2c(=O)c1/C=C1\SC(=S)N(CC(C)C)C1=O	–	–	–	–
CCOC(=O)C1CSCCS(=O)(=O)N1Cc1cc(F)ccc1Br (stereo not drawn)	·	·	·	–
O=C(Nc1ccc2oc(-c3ccccc3)nc2c1)c1cc(-n2cnnc2)ccc1Cl	–	–	54	–
Cc1[nH]c2ccccc2c1/C=C/c1nc2ccccc2c(=O)n1-c1ccc([N+](=O)[O-])cc1	–	–	589.3	–
S=C(NCc1ccco1)Nc1ccc(Br)cn1	–	–	–	–
Cc1cc2c(nc1C)CCCN2S(=O)(=O)c1ccc(C#N)cc1	·	·	·	–
COC(=O)[C@H](Cc1ccccc1)NC(=O)[C@H]1C[C@@]2(N3CCCC3)c3ccccc3N(C(=O)OC(C)(C)C)[C@H]2N1C(=O)OC(C)(C)C	·	·	·	–
COC(=O)c1cc2c(-c3ccccc3)c(C)c3ccccn3c-2c1C(=O)OC	–	–	50.1	–
CCCCCCCCN1C(=O)[C@@H](CC(=O)NCC2CCCCC2)C[C@@]2(C(=O)OC)C1=C[C@H](C1CCCC1)O[C@@H]2C	·	·	·	–
CCOC(=O)[C@]12Cc3cc(Cl)ccc3[C@H]1N(Cc1ccccc1)C(=O)c1cc(OC)ccc12	·	·	·	–
CCOC(=O)C1=C(O)c2ccccc2C(=O)/C1=C\c1ccc(C)cc1	–	·	151	·
CN(C)c1ccc(C(=O)NCc2ccc3c(c2)OCO3)cc1	–	–	–	–
CC(C)C[C@@H](NC(=O)OC(C)(C)C)C(=O)N1O[C@]23C=C[C@]14C[C@@H](O)CC[C@]4(C)C2CC[C@]1(C)[C@@H]([C@H](C)/C=C/[C@H](C)C(C)C)CC[C@H]13 (stereo partly drawn)	·	·	·	–
O=c1c2ccccc2nc(/C=C/c2ccccc2)n1-c1ccc(O)cc1	–	–	–	–
COc1cccc(NC(=O)Nc2c(-c3ccc(C)cc3)nc3ncccn23)c1	·	·	·	–
C/C(=N\NC(=O)c1c([N+](=O)[O-])c(C)nn1C)c1ccc(NC(=O)C2CCCC2)cc1	67	–	–	–
COC(=O)C1=C(C)N(Cc2cccc(C(F)(F)F)c2)C(=NCC2CC2)NC1c1cccc(F)c1 (stereo not drawn)	·	·	·	–
SMILES	PrP 5UTR inh	BJeLR lethal	MazEF act	PrPC surface inh
Cc1cccc(CN2C(=O)N/C(=C/c3ccc(C)s3)C2=O)c1	–	–	190	–
COc1ccc(CNC(=O)c2sc(=O)n(Cc3cc(Cl)ccc3OC)c2C)cc1	·	·	·	–
COC(=O)C1=C(C)N(C)C(C)=C(C(=O)OC)C1c1ccccn1	–	–	93.9	–
Cc1cccc(NC(=O)Cn2c(=O)n(CCC(=O)NC3CCCC3)c(=O)c3ccccc32)c1	–	–	84	–
COc1cc(C2NC(=O)NC(C)=C2C(C)=O)ccc1O (stereo not drawn)	·	–	82.8	–
O=C(Nc1cccc(Cl)c1)c1ccc2c(c1)SC1=NS(=O)(=O)CCN12	–	·	136	–
CCCCCC[N+](C)(C)CCSSCC[N+](C)(C)CCCCCC	–	–	–	–
NS(=O)(=O)c1ccc(CCNC(=O)CSc2ccc(Cl)cc2)cc1	–	–	–	–
COc1ccc(S[C@]2(C(=O)N3CCN(C(C)=O)CC3)CC(=O)N(C(=O)c3ccccc3)[C@@H]2c2ccc(OC)cc2)cc1	·	·	·	–
Cc1cc(-c2ccccc2)c2c3c(c(-c4ccccc4)n2n1)c(=O)n(C)c(=O)n3C	–	–	+	·
N/C(=N\OC(=O)c1cccc2ccccc12)c1ccccn1	–	–	–	–
CCCOc1ccc(-c2cc(C(C)=O)c3n(c2=O)CCC3)cc1	·	·	·	–
O=C(C=Cc1ccc(OCc2ccccc2)cc1)c1c(F)cccc1F	·	·	·	–
O=C(NC(=S)/C(=C1\CCCCCN1)[N+](=O)[O-])c1ccccc1	58.8	·	–	·
CCN(CC)c1ccc2cc(C(=O)NNC(=O)c3ccc(S(=O)(=O)N4CCCCC4)cc3)c(=O)oc2c1	–	–	75	–
COc1ccc(NC(=O)/C(Cl)=C(/Cl)S(=O)Cc2ccc(Cl)cc2)cn1 (stereo not drawn)	–	·	–	28.7
O=C(CCc1ccccc1)Nc1ccc(NC(=O)c2ccco2)nc1	–	–	618	–
COc1ccc(S[C@]2(C(=O)N3CCN(c4ncccn4)CC3)CC(=O)N(C(=O)Nc3ccc(C)c(Cl)c3)[C@@H]2c2ccc(OC)cc2)cc1	·	·	·	–
CC1(C)CC(=O)c2c(nc(SCC(=O)Nc3nsc(-c4ccccc4)n3)c(C#N)c2-c2ccccc2)C1	–	59	–	–
CCCCn1cnc2c(c(-c3ccccc3)c(-c3ccccc3)n2Cc2ccco2)c1=N	·	62	–	–
O=C1c2ccccc2N(Cc2ccc(Cl)cc2)C2=NCCN12	–	–	145.7	–
O=C(NC(NC(=S)Nc1cccc(Cl)c1)C(Cl)(Cl)Cl)OCc1ccccc1 (stereo not drawn)	–	–	84	–
CCC[C@H]1[C@@H](OC(=O)N2CCOCC2)CC[C@@]23CCCN2C(=O)CCC[C@@H]13	·	·	·	–
N#CC1CC(c2ccc([N+](=O)[O-])cc2)=NN1c1ccc([N+](=O)[O-])cc1 (stereo not drawn)	–	–	563	–
O=c1[nH]c(=O)n(-c2ccc(F)cc2)c(O)c1C=Nc1ccccc1N1CCCC1	–	–	205.8	–
SMILES	PrP 5UTR inh	BJeLR lethal	MazEF act	PrPC surface inh
COc1cccc(N2CCN(c3ncnc4c3cnn4-c3ccc(C)cc3C)CC2)c1	–	–	–	34
COc1cccc(N2C(N)=NC(N)=NC2(C)C)c1	–	78.8	–	–
N#Cc1ccc(-c2ccccc2)nc1SCC(=O)c1cc2ccccc2oc1=O	–	–	62.5	–
Cc1ccc(NC(=O)CS(=O)CC(=O)Nc2ccccc2-c2ccc(C)o2)cc1 (stereo not drawn)	–	–	300	–
CCCNC(=O)/C(C#N)=C1\N=C(NC(=O)c2ccco2)c2ccccc21	–	–	90.0	–
COC(=O)c1ccccc1S(=O)(=O)NC(=O)[C@H]1O[C@@H](n2ccc(=O)[nH]c2=O)[C@H](O)[C@@H]1O	·	·	·	–
CCc1cccc(NC(=O)c2cc(S(=O)(=O)N3CCCCC3)ccc2N2CCOCC2)c1	·	·	–	–
CCOC(=O)/C(C#N)=N/Nc1ccccc1OC	–	–	64.6	–
C[N+]1(C)[C@H]2CC[C@H]1CC(OC(=O)C(O)c1ccccc1)C2 (stereo partly drawn)	·	·	·	–
CCCCCCCCCn1ccc(=N)cc1	–	–	–	25
CCOC(=O)c1c2c(n(C)c1COC)C(=O)C(=O)c1ccc(Br)cc1-2	·	69	·	·

Assay outcomes from PubChem.
